The sample as a whole holds a higher share of hits than the screen did.
Pf Dd2 inh: Plasmodium falciparum Dd2 growth inhibition; P. falciparum Dd2 growth, SYBR Green, 72 h; Potency, µM (doses to about 28.9 µM), without a hit: at the top dose activity, negative = inhibition, usual class: inhibitors; hit rate 4.3% among 120,000; active means well fitted inhibition curve with a large enough effect;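 further: plate controls were DMSO vehicle for no effect and reference drug for full effect; nearly all actives have a fitted effect of over 65% in size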
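Readout: SYBR Green fluorescence, 485 nm excitation, 535 nm emission, after ~16 h lysis at 37C. Before that, Dd2-infected red cells (2.5% hematocrit) grew 72 h with compound, 29 uM top final concentration.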
Starred values were filed as active, the others as inactive; i = inactive; [ ] = dose if it differs, or a comment. Potency means the concentration at half of the fitted maximal effect.

SMILES	Pf Dd2 inh
CNC(=O)N1CCC(C2CCN(C3CCN(CCc4ccccc4)CC3)C2)CC1 (stereo not drawn)	-23%
CCN1C(=O)c2ccccc2Sc2ccc(NC(=O)c3cccc(C)c3)cc21	i
CN(Cc1ccccc1C(F)(F)F)C(=O)c1ccc(F)cc1	-23%[44.1 µM]
CCOC(=O)C1=C(C)N=C2SC=C(CC(=O)NC3CC3)N2C1c1cccc([N+](=O)[O-])c1 (stereo not drawn)	0%
COc1ccc2nc(C[C@@H]3C[C@@H](C(C)C)[C@H](CNCc4ccccc4OC)C=C3C)[nH]c2c1	1.3µM*
CN1C[C@H](NC(=O)C2CCOCC2)CCC[C@@H](C(=O)NC2CC2)CC1=O	-3%[44.1 µM]
Cc1ccccc1Cn1c(SCc2ccc(C(=O)NC3CCCCC3)cc2)nc2ccncc21	-17%
O=C(CCn1cnnn1)N1CCC2(CC1)Nc1ccccc1NC2=O	5%
Cc1nc(-c2ccc(F)cc2)n(CC(=O)Nc2cc(C(F)(F)F)ccc2Cl)c(=O)c1CCO	11µM*
CCOC(=O)CSc1nc2ccc(NC(=O)c3ccc(C)cc3)cc2s1	1%
COCC(=O)Nc1ccc(-c2noc([C@@H]3CCCN3Cc3cc4ccccc4o3)n2)cn1	-16%[44.1 µM]
COc1ccc(NC(=O)N2CCC(N3CC4CC(C3)[C@H]3CCCC(=O)N3C4)CC2)c(C)c1 (stereo partly drawn)	4%
C#CC(C)(CC)NC(=O)c1cnn2c(C(F)F)cc(-c3ccccc3OC)nc12 (stereo not drawn)	-15%
CCCCOC(=O)c1ccc(NC(=O)c2sc3nc(C)cc(C)c3c2N)cc1	-14%
COc1ccc(-c2ccc3nc(-c4ccccc4)oc3c2)c(OC)c1OC	i
OCC1(Cc2cccc(Cl)c2)CCCNC1 (stereo not drawn)	11µM*
Cc1ccc(C(=O)N2CCC(N3CCOCC3=O)CC2)cc1	1%
COc1ccc(Cl)cc1NS(=O)(=O)c1cc(Br)cc2c1N(C(=O)C1CC1)CC2	11%
O=C(NCc1ccc(N2CCCCC2)cc1)c1cnc(-c2ccccc2)nc1-c1ccncc1	-11%
COCCCNC(=O)c1ccc(Cn2c(=O)c3ccccc3n(Cc3ccc(Cl)cc3)c2=O)cc1	-18%
COc1ccccc1CCN1Cc2cc(NC(=O)Cc3cccs3)ccc2OC(C)C1=O (stereo not drawn)	11µM*
O=C(c1ccoc1)N1CCCn2cc(-c3ccccc3F)nc21	i
O=C1NCCCCCN(C(=O)CCCc2ccccc2)[C@H]2CCCC[C@@H]12	-25%
CCOC(=O)C1=C(C)N=C2SC=C(CC(=O)NCCc3cccs3)N2C1c1ccccc1F (stereo not drawn)	-10%
CC(C)CCNC(=O)N1CC(C(=O)N(C)C)C2(CCOCC2)C1 (stereo not drawn)	18%
SMILES	Pf Dd2 inh
O=C(c1cnccn1)N1CCC(N2C(=O)C(OCC3CC3)C23CCCCC3)CC1 (stereo not drawn)	-25%
COCc1nnc(NC(=O)C2c3ccccc3C(=O)N(CC(C)C)C23CCCC3)s1 (stereo not drawn)	5.6µM*
Cn1nnnc1C1CCCN(C(=O)C2CCCC2)C1 (stereo not drawn)	-4%
CC(C)(C)C1CCc2c(sc(NC(=O)c3ccco3)c2C(=O)Nc2ccccc2Cl)C1 (stereo not drawn)	56%
O=C(CCn1ccn2nc3c(c2c1=O)CCCC3)Nc1ccc(F)c(F)c1	i
COC(=O)c1cccc(-c2nc(C3CC(=O)N(c4ccc(Cl)cc4)C3)no2)c1 (stereo not drawn)	86%
CCN(CC)CCNC(=O)c1cn(CCOC)c(=O)c2c1c1ccccc1n2C	10µM*
CN(C)c1nccnc1OC1CCN(C(=O)c2ccccc2)C1 (stereo not drawn)	32%
COC[C@@H]1CN(c2cnccn2)C[C@H]1C(=O)NCc1ccc(C)c(C)c1	-18%
CC(C)(C)OC(=O)N1CCC(c2c(C(=O)N3CCN(c4ccc(Cl)cc4)CC3)cnn2-c2ccc(F)cc2F)CC1	11µM*
O=S1(=O)N(Cc2ccccc2)CCCN1Cc1cccc(Cl)c1	9%
Cc1c(-c2ccccc2)c(=O)oc2ccc(OC(=O)N3CCOCC3)cc12	i
COc1ccc2[nH]c3c(c2c1)CCNC31CCN(C(=O)CN2CCCC2=O)CC1	26%
O=C(C1COc2ccccc2O1)N(Cc1cccnc1)c1nc2c(Cl)cccc2s1 (stereo not drawn)	i
Cc1cccc(=O)n1CCC(=O)N1CCCCC(N)C1 (stereo not drawn)	1%
CCOCC(=O)N1CCn2nc(Cc3ccccc3)cc2C1	4%
Cn1cc(C(=O)N2CCCC(Cc3noc(-c4ccncc4)n3)C2)cn1 (stereo not drawn)	11%
O=C(c1cccnc1)N1CCC2(CC1)CC(N(C(=O)c1ccccc1)C1CC1)CCO2 (stereo not drawn)	i
Cc1nn(CCC#N)c(C)c1[C@@H]1C=C[C@@H](NC(=O)NC(C)C)C1	-6%[44.1 µM]
COc1ccc(CNC(=O)C(=O)Nc2ccc(OC)cc2OC)cc1	5.6µM*
O=C(CCc1nc(-c2ccccc2)no1)NC1CCCN(CCCc2ccccc2)C1 (stereo not drawn)	7.1µM*
Cc1cnc(C(=O)N2CCCn3nc(CCC(=O)NC(C)C)cc3C2)cn1	1%
COc1ccccc1C(=O)NC(=O)Nc1ccc(-n2nc(C(F)(F)F)cc2C(F)(F)F)cc1	11µM*
CCCS(=O)(=O)N1CCCC1C(=O)Nc1ccccc1-c1ccc(OC)cc1 (stereo not drawn)	5%
O=C(CC1CCN(C(=O)c2cc(F)ccc2F)C1)NC1CC1 (stereo not drawn)	28%
SMILES	Pf Dd2 inh
Cn1cc(CN2CCCC2c2ccccn2)c(-c2ccc(Oc3ccccc3)cc2)n1 (stereo not drawn)	7.1µM*
CCCc1nc(C(=O)N[C@H]2COC[C@H]2Cc2cc(C)no2)cs1	0%
CC(C)NC(=O)N1CC2ON=C(C(=O)NCc3cccnc3)C2C1 (stereo not drawn)	-3%
COC(=O)[C@@H](Cc1cccnc1)NC(=O)[C@H]1CN(S(=O)(=O)c2ccccc2)CCN1C(=O)c1cccs1	-7%
COc1cccc(CC(=O)NC(C)C(=O)N2CCN(c3ccccn3)CC2)c1 (stereo not drawn)	i
O=C(c1ccc(Cl)cn1)N1CCCCC12Cc1ccccc1NC2=O (stereo not drawn)	-23%
N#Cc1cccc(NC(=O)N2CCC[C@@H](O)[C@H](NC(=O)c3ccc(OCc4ccc(F)cc4)cc3)C2)c1	5µM*
Cc1ccccc1-c1onc(C)c1C(=O)NCCc1ccc(F)cc1	i
COCCc1noc([C@@H]2CN(Cc3cccc(C#N)c3)C[C@H]2CO)n1	-16%
COc1ccc(C(=O)N2C[C@@H](Oc3cccnc3)C[C@H]2C(N)=O)cc1	3%
CN(Cc1cc(-c2ccccc2)on1)C(=O)CN1C[C@@H]2CC[C@H](CC1=O)N2	-13%
COc1cccc(CN2CCC3(CC2)COc2ccccc2C(=O)N3)c1	i
CC(=O)NCC(=O)N1Cc2ccccc2CC2(CCN(CC3CCOCC3)C2)C1 (stereo not drawn)	4%
CC(=O)N1CCCn2nc(C)c(-c3ccccc3OCc3ccccc3)c21	i
Cc1ccc(N2CCN(C(=O)c3cc4n(n3)CC(c3ccc(Cl)cc3)OC4)CC2)c(C)c1 (stereo not drawn)	i
O=C(NCc1cccnc1)c1nc(-c2ccccc2)c2ccccn12	10µM*
Cc1oc(C(C)C)cc1C(=O)N1CCC2(CC1)C(C(=O)O)CC(=O)N2C (stereo not drawn)	11%
O=C(N[C@@H]1CN(C(=O)Nc2cccc(C(F)(F)F)c2)CCC[C@H]1O)c1ccc(OCc2ccccc2)cc1	7.1µM*
COc1ccc(NC(=O)Cn2c(N3CCC(C)CC3)nc(C)cc2=O)cc1	-21%
